Records with an inconclusive call do not appear. The call rests on the fitted dose curve; in most records, active means well fitted activation curve with a large enough effect; inconclusive means small, poorly fitted or top-dose-only effect; inactive means no such curve, though single readings can be large or run the other way.
The molecules below were run against Rap guanine nucleotide exchange factor 3 (Homo sapiens) (UniProt O95398) (assay: Confirmatory qHTS for agonist of cAMP-regulated guanine nucleotide exchange factor 3 (EPAC1) (AID 1645881;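 further: EPAC1 catalysed release of BODIPY-GDP from Rap1B seen as fluorescence loss; 100% = effect of cAMP agonist control; nearly all actives have a fitted effect of over 75% in size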)). Conditions: EPAC1 Rap1B BODIPY-GDP exchange fluorescence; series mostly up to 154 µM; activation: at the top concentration.
Rap guanine nucleotide exchange factor 3 (Homo sapiens), sequence (O95398 whole entry, looked up): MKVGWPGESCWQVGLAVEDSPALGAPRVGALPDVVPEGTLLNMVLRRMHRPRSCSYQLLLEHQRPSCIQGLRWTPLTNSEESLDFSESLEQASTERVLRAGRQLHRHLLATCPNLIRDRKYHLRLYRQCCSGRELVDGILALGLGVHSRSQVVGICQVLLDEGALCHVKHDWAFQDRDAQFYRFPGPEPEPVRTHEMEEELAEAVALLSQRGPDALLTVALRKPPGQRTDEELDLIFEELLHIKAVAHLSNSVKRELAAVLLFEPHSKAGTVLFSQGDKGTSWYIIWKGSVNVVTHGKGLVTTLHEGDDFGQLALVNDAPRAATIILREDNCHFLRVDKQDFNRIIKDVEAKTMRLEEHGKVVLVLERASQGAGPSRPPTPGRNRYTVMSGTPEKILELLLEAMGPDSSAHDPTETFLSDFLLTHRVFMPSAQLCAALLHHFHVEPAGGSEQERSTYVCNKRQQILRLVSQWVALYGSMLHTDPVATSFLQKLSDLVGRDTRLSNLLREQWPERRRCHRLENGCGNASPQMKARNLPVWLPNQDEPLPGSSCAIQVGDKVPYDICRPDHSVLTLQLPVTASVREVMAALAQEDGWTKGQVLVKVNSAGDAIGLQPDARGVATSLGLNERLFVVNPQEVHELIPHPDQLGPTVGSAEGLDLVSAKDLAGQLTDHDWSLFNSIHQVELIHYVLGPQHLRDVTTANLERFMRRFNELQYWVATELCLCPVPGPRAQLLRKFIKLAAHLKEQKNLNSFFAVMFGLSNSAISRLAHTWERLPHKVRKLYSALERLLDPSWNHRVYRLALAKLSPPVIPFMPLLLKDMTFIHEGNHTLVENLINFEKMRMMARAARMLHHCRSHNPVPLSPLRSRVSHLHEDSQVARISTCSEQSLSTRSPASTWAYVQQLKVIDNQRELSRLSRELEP

activation, inactive:
CCOC(=O)N(C)c1c(CC)nc2c(OCc3ccc(C(F)(F)F)cc3)cccn12 -3.54%, O=C(CSc1nc(-c2cccs2)nc2cc(=O)[nH]n12)Nc1cccc(C(F)(F)F)c1 -14.3%, Cc1ccc(S(=O)(=O)Nc2ccc(S(=O)(=O)Nc3nccs3)cc2)cc1C 4.88%, Cc1csc2c(=O)sc(NC(=O)c3cccs3)nc12 3.51%, C/C=C/c1cc(OC)c2c(c1)[C@H](C)[C@@H](c1ccc(O)c(OC)c1)O2 4.51%, NS(=O)(=O)c1ccc(NC(=O)c2cccc(N3C(=O)c4ccccc4C3=O)c2)cc1 14.7%, CCOc1cc(/C=C/c2cc(C(=O)O)c3ccccc3n2)ccc1OC -13.9%, O=C(N[C@H](Cc1ccc(Cl)cc1)C(=O)O)OCC1c2ccccc2-c2ccccc21 -8.53%

What follows are molecules tested against Rap guanine nucleotide exchange factor 4 (Homo sapiens) (UniProt Q8WZA2) (assay: Confirmatory qHTS for agonist of cAMP-regulated guanine nucleotide exchange factor 4 (EPAC2) (AID 1645884;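 further: nucleotide exchange releases bodipy-GDP from Rap1 and this lowers its fluorescence; on the % scale 0 is the no-effect control and ±100 the full control effect; nearly all actives have a fitted effect of over 65% in size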)). Conditions: EPAC2 GEF activity, Rap1B-BODIPY-GDP fluorescence; series mostly up to 154 µM; activation: at the top concentration.
Rap guanine nucleotide exchange factor 4 (Homo sapiens), sequence (Q8WZA2 whole entry, looked up): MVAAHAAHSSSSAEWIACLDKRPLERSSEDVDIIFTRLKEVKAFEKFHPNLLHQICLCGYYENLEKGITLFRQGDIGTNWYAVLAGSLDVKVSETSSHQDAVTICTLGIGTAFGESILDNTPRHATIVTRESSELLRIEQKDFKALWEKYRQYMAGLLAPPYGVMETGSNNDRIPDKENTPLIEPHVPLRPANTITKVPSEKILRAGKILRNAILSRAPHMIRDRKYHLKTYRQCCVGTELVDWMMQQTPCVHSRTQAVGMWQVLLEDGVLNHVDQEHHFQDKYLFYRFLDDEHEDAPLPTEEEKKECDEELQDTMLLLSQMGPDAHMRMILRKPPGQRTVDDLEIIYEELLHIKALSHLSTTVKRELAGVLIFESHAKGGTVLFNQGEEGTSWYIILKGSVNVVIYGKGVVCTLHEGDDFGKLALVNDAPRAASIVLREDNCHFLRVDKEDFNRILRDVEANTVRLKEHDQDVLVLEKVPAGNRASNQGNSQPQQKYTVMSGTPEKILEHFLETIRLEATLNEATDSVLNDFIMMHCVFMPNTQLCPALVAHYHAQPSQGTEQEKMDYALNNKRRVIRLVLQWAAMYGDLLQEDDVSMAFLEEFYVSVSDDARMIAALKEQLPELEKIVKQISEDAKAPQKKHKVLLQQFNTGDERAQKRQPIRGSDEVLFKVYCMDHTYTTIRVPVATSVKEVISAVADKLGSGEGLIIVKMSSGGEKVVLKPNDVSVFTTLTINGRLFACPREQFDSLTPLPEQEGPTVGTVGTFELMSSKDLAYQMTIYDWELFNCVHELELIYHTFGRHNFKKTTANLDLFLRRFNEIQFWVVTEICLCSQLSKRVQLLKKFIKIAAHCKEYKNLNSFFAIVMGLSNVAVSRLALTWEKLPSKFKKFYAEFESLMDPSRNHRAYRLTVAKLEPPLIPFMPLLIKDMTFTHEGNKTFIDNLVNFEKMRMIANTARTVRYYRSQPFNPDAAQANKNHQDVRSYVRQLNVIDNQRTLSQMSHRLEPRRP

activation, inactive:
O=C(O)/C(=C\c1ccc(-c2ccc(F)cc2)o1)c1ccccc1 -9.89%, CCCCCCn1nc(C(=O)OCC(=O)c2c(N)n(C)c(=O)n(C)c2=O)c2ccccc2c1=O -22.7%, COc1ccc(C(=O)Nc2ccccc2-c2nnn(CC(N)=O)n2)cc1 -1.42%, O=C(Cn1ncc(Cl)c(Cl)c1=O)NC(=O)NC1CCCCC1 3.69% [at 17.1 µM, percent relative to cAMP agonist control], O=C(COC(=O)c1ccc2c(c1)C(=O)N(Cc1ccncc1)C2=O)Nc1ccccc1[N+](=O)[O-] 2.45%, CCc1c(O)cc(=O)n(-c2ccccc2)c1-c1ccccc1 0.486%, COc1ccc(N=C2SC(C(=O)Nc3ccc(C(=O)O)cc3)CC(=O)N2Cc2cccs2)cc1 (centres undefined) -0.227% [at 17.1 µM, percent relative to cAMP agonist control], Cc1ccc(C)c(Cn2nc(-c3cc(C)ccc3C)ccc2=O)c1 0% [at 83.8 µM, percent relative to cAMP agonist control], Cc1cc2oc(=O)c(CC(=O)O)c(C)c2c2occ(-c3ccccc3)c12 0.887% [at 83.8 µM, percent relative to cAMP agonist control], Cc1cc(C)c(C)c(S(=O)(=O)N2CCCCC2C(=O)O)c1C (centres undefined) 4.7% [at 17.1 µM, percent relative to cAMP agonist control], C=CCn1c(=NC(=O)c2sc3ccccc3c2Cl)sc2cc(S(N)(=O)=O)ccc21 -6.52%, CCOC(=O)C1=C(C)N=c2s/c(=C/c3cccc([N+](=O)[O-])c3O)c(=O)n2C1c1ccccc1 (centres undefined) -9.32%, CCN1CCc2c(sc(-n3cccc3)c2C(C)NC(=O)Nc2ccc(C(=O)OC)cc2)C1 (centres undefined) -6.72% [at 83.8 µM, percent relative to cAMP agonist control], CCN(C(=O)c1noc2c1COc1ccc(C)cc1-2)c1cccc(C)c1 0% [at 83.8 µM, percent relative to cAMP agonist control], O=C(/C=C/c1ccco1)NC(=S)Nc1cccc(-c2nc3ccccc3o2)c1 -2.07% [at 17.1 µM, percent relative to cAMP agonist control], Cc1nnc(-c2ccco2)c2cn(-c3cccc(Br)c3)nc12 -5.41%, Oc1ccc(NCc2ccc(OCc3ccccc3Cl)cc2)cc1 0% [at 83.8 µM, percent relative to cAMP agonist control], Cc1cccc(C(=O)N=c2c(C#N)cc3c(=O)n4cccc(C)c4nc3n2Cc2ccco2)c1 -6.01%, N#CC(c1nc2ccccc2nc1OCCO)S(=O)(=O)c1ccccc1 (centres undefined) -1.2% [at 17.1 µM, percent relative to cAMP agonist control], COc1ccc(/C=N\Nc2ccc([N+](=O)[O-])cc2)c(C(=O)O)c1OC -8.22%, COc1cc(/C=N/NC(=O)c2ccccc2O)ccc1OCC(=O)Nc1ccccc1 -7.34% [at 17.1 µM, percent relative to cAMP agonist control], CCCCC(CC)COC1(c2ccccc2)OC(=O)c2ccccc21 (centres undefined) -29.3%, O=C(C=Cc1ccccc1)c1c[nH]c2ccccc2c1=O 5.37% [at 17.1 µM, percent relative to cAMP agonist control], CC1CCC(NC(=O)Cn2c3c(c(-c4ccccc4Cl)cc2=O)CCC3)CC1 (centres undefined) 13.3% [at 17.1 µM, percent relative to cAMP agonist control], Nc1ccc(SC(F)(F)F)cc1C(=O)c1ccccc1 -2.87% [at 17.1 µM, percent relative to cAMP agonist control], O=C(N/N=C/c1ccc(O)c([N+](=O)[O-])c1)C1CC1(c1ccccc1)c1ccccc1 (centres undefined) 2.95% [at 17.1 µM, percent relative to cAMP agonist control]

From PubChem BioAssay (NCATS)
